Non-standard residues stand in square brackets, D forms with d. Residues, ends and D or L forms follow the SMILES beside them. *: point of attachment. Nle = CCCC[C@H](N)C(=O)O; Cbz = O=C(OCc1ccccc1)*; CH2F = FC*
The compounds below were run against Cyclin-dependent kinase 2 (Homo sapiens) (UniProt P24941). Settings: Compound concentration 20.0 uM.
For `C[C@@H]1OC(=O)NN=C1c1ccc(-c2ccc(F)cc2)c(C(F)(F)F)c1`, the ΔTm was -0.76 °C.
`N#C[C@@H]1CCCN1C(=O)CNC(=O)c1ccnc2ccc(OCCCN3CCN(C(=O)CN4CCN(CC(=O)O)CCN(CC(=O)O)CCN(CC(=O)O)CC4)CC3)cc12` gave a ΔTm of 0.18 °C.
`O=C1C(=O)N(Cc2ccccc2)c2ccc(S(=O)(=O)N3CCC[C@H]3COc3ccc(C(F)(F)F)cc3)cc21` was tested, and the ΔTm was -0.42 °C.
`CCCCN(Cc1ccc(C(=O)NO)cc1)C(=O)Nc1ccccc1` gave a ΔTm of 0.54 °C.

What follows are compounds tested against Casein kinase I isoform delta (Homo sapiens) (UniProt P48730). Settings: Compound concentration 20.0 uM.
Casein kinase I isoform delta (Homo sapiens), sequence (P48730 whole entry, looked up, canonical isoform): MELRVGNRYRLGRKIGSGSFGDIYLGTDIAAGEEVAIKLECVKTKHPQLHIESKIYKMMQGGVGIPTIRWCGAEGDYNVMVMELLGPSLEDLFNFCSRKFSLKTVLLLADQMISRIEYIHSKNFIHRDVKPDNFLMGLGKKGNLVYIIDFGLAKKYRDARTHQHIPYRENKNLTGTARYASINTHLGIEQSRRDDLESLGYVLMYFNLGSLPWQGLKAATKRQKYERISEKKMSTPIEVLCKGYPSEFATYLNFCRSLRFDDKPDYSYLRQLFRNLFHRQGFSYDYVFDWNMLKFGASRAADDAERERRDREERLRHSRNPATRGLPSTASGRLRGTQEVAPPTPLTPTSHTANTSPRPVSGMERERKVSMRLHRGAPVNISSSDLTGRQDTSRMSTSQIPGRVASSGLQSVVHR
Work on `Cc1noc(C)c1-c1cc(Cl)c(Nc2ccccc2C(=O)O)c(Cl)c1` yielded a ΔTm of -0.64 °C.
`Cc1ncccc1-c1cnc(NCc2c(F)ccc3c2CCO3)n2cnnc12` gave a ΔTm of 0.15 °C.
`Fc1ccc(CNc2ncnc3ccc(F)cc23)cc1` gave a ΔTm of 0.46 °C.
Compound `CCCC[C@@H](C=O)NC(=O)[C@H](CC(C)C)NC(=O)[C@H](CC(C)C)NC(C)=O` (Ac-Leu-Leu-[Nle]-aldehyde) has a ΔTm of 0.12 °C.
With `Nc1ncnc2nc(-c3ccc(N4CCOCC4)nc3)cc(-c3cccc(Br)c3)c12` the ΔTm was 2.63 °C.
In the case of `COC(=O)CC[C@H](NC(=O)[C@H](Cc1c[nH]c2ccccc12)NC(=O)OCc1ccccc1)C(=O)N[C@@H](Cc1cnc[nH]1)C(=O)N[C@@H](CC(=O)OC)C(=O)CF` (Cbz-WE(OMe)HD(OMe)-CH2F), the ΔTm is reported as 0.21 °C.
In the case of `Cc1ccc(F)c2cc(C(=O)N[C@@H]3CCC[C@H](N4CC[C@H](N(C)S(C)(=O)=O)C4)C3)[nH]c12`, the ΔTm is reported as 0.73 °C.
`NC(=O)c1cnc(N[C@@H]2CCCC[C@@H]2N)nc1Nc1cccc(-n2nccn2)c1` gave a ΔTm of 6.3 °C.
`CN(CCCCCCNc1ccnc2cc(Cl)ccc12)CCCCCCNc1ccnc2cc(Cl)ccc12` gave a ΔTm of -0.85 °C.
For `CCCOc1ccc(NC(=O)CN2CCN(C)CC2)cc1-c1nc(CC)c(CC)c(=O)[nH]1`, the ΔTm was -0.21 °C.
With `COc1cc(C(C)C)c2c(c1)S(=O)(=O)N(COc1cc(=O)n3cccc(OCCN4CCCCC4)c3n1)C2=O` the ΔTm was 0.5 °C.
`O=C(CCl)Nc1ccc(S(=O)(=O)c2ccc(NC(=O)CCl)cc2)cc1` was tested, and the ΔTm was 0.55 °C.
Work on `CCn1c(=O)c(C)cn(Cc2nnc(-c3ccc(F)c(O)c3F)s2)c1=O` yielded a ΔTm of 0.26 °C.
`Cc1ncsc1-c1ccc([C@H](C)NC(=O)[C@@H]2C[C@@H](O)CN2C(=O)[C@@H](NC(=O)COCCCOCCNC(=O)C[C@@H]2N=C(c3ccc(Cl)cc3)c3c(sc(C)c3C)-n3c(C)nnc32)C(C)(C)C)cc1` gave a ΔTm of 0.48 °C.
With `COc1cc2c(cc1OC)[C@H]1C[C@@H](OC(=O)[C@@H](N)C(C)C)[C@H](CC(C)C)CN1CC2` the ΔTm was -0.31 °C.
In the case of `CC(=O)OCCN1C(=O)c2c(C)nc3ccc(S(=O)(=O)N4CCOCC4)cc3c2C1=O`, the ΔTm is reported as 0.13 °C.
In the case of `COc1cc(-c2cn(C)c(=O)c3cnccc23)cc(OC)c1CN(C)C`, the ΔTm is reported as -0.03 °C.
Work on `COc1cc(Nc2ncc(F)c(Nc3ccc4c(n3)N(COP(=O)(O)O)C(=O)C(C)(C)O4)n2)cc(OC)c1OC` yielded a ΔTm of 0.24 °C.
In the case of `O=C(NO)C(c1ccc(-c2ncc(C(F)(F)F)cn2)cc1)c1ccccc1F` (centres undefined), the ΔTm is reported as 0.69 °C.
`Cc1ccsc1C(=CCCN1CCC[C@@H](C(=O)O)C1)c1sccc1C` was tested, and the ΔTm was -0.21 °C.
For `NC(=O)c1cccc(NC(=O)CCC(=O)NCCc2cn(CCNS(=O)(=O)c3cccc(C(=O)O)c3)nn2)c1`, the ΔTm was 0.02 °C.
Compound `CC(C)c1ccc(C(=O)N=C(N)N)cc1S(C)(=O)=O` has a ΔTm of -0.25 °C.
For `CCc1oc2ccccc2c1C(=O)c1cc(Br)c(O)c(Br)c1`, the ΔTm was -9.78 °C.
With `Cc1sc(C(=O)c2cncnc2N[C@@H]2C[C@H](COS(N)(=O)=O)[C@@H](O)C2)cc1[C@@H]1NCCc2ccc(Cl)cc21` the ΔTm was -0.1 °C.
Work on `Nc1c[nH]c(=O)c2cc(-c3ccccc3)sc12` yielded a ΔTm of 0.6 °C.
`O=C(O)CCNc1cc(N2CCc3ccccc3CC2)nc(-c2cccnc2)n1` was tested, and the ΔTm was 0.2 °C.
Compound `CC1(C)CC[C@]2(C(=O)O)CC[C@]3(C)C(=CC[C@@H]4[C@@]5(C)C=C(O)C(=O)C(C)(C)[C@@H]5CC[C@]43C)[C@@H]2C1` has a ΔTm of -1.03 °C.
In the case of `Cn1ncc2c(-c3c(-c4ccc(F)cn4)nn4c3COC(C)(C)C4)ccnc21`, the ΔTm is reported as 1.41 °C.
`Cc1[nH]c2c(N3CCCCC3)c(-c3ccccc3)nn2c(=O)c1-c1ccc(O)cc1` was tested, and the ΔTm was -0.07 °C.
Compound `O=C1c2ccccc2C(=O)c2oc(-c3cccnc3)nc21` has a ΔTm of -0.59 °C.
In the case of `Cn1c(NCCN(CCO)CCCc2ccc([N+](=O)[O-])cc2)cc(=O)n(C)c1=O`, the ΔTm is reported as -0.29 °C.
In the case of `CC(C)[C@H](NC(=O)OCc1ccccc1)C(=O)NC(CC(=O)O)C(=O)CF` (some centres undefined), the ΔTm is reported as 0.1 °C.
`CN(C)CCCNC(=O)c1ccc(-c2cc(O)c3ncccc3c2)cc1` showed a ΔTm of 0.58 °C.
In the case of `O=C(c1cc(Cc2n[nH]c(=O)c3ccccc23)ccc1F)N1CC(CNC2CC2)C1`, the ΔTm is reported as -0.14 °C.
Compound `C[C@@H]1O[C@@H](CC(=O)O)CC2=C1C(=O)c1c(O)cccc1C2=O` has a ΔTm of -1.39 °C.
`Cc1ncsc1-c1ccc([C@H](C)NC(=O)[C@@H]2C[C@@H](O)CN2C(=O)[C@@H](NC(=O)CNC(=O)c2ccc(F)c(-c3ccc(N4C[C@@H](C)N(C)[C@@H](C)C4)c(NC(=O)c4c[nH]c(=O)cc4C(F)(F)F)c3)c2)C(C)(C)C)cc1` gave a ΔTm of 0.81 °C.
For `C[C@@H]1OC(=O)NN=C1c1ccc(-c2ccc(F)cc2)c(C(F)(F)F)c1`, the ΔTm was -0.33 °C.
`N#C[C@@H]1CCCN1C(=O)CNC(=O)c1ccnc2ccc(OCCCN3CCN(C(=O)CN4CCN(CC(=O)O)CCN(CC(=O)O)CCN(CC(=O)O)CC4)CC3)cc12` showed a ΔTm of -0.3 °C.
`O=C1C(=O)N(Cc2ccccc2)c2ccc(S(=O)(=O)N3CCC[C@H]3COc3ccc(C(F)(F)F)cc3)cc21` showed a ΔTm of 0.54 °C.
With `CCCCN(Cc1ccc(C(=O)NO)cc1)C(=O)Nc1ccccc1` the ΔTm was 0.26 °C.
